The results in this text go back to PubChem BioAssay (NCATS).

Records with an inconclusive call do not appear. Values without a mark were called inactive. Calls of active or inactive are those of the source. Calls follow the shape of the full dose curve.
% is scaled to controls: 0 for no effect and ±100 for the full control effect; potency is read from the fitted curve at half-maximal effect.

The nature of the assay: Cytotoxicity counterscreen for inhibitors of SARS-CoV-2 cell entry (AID 1645845). Also: nearly all actives have a fitted effect of over 50% in size. Particulars: cell viability (SARS-CoV-2 entry assay cells); series mostly up to 57.1 µM; activity change, negative = cytotoxicity: at the top concentration. From the text: Assay Provider: Wei Zheng, Ph.D.
National Center for Advancing Translational Sciences, National Institute of Health, Rockville, MD.
SARS-CoV-2 spike protein, within the viral envelope, mediates viral attachment and infection of host cells. The SARS-CoV-2 spike protein specifically binds to the host receptor ACE2 (Angiotensin-converting enzyme 2). This interaction promotes endocytosis of the viral particle, additional events lead to viral-host cell membrane fusion and release of the viral contents, allowing viral replication.
While SARS-CoV-2 requires BSL-3 facilities for live virus work, pseudo-typed partices (PP) that incorporate SARS-CoV-2 spike proteins without replication elements could facilitate studies on viral entry mechanisms in a BSL-2 setting. This PP cell entry assay could also enable screening of small molecule compound libraries in BSL-2 setting to identify inhibitors of SARS-CoV-2 cell entry. To eliminate false positive compounds, ATP content cytotoxicity assay was screened in the same cell line.
SEQUENCE No. (e.g., 1, 2, 3, etc.); […] (e.g., Cells, Incubation, Reagent, etc.); VALUE and DESCRIPTION.
1. Cells. Seed 1500 HEK293-ACE2 cells (Expi293F with stable expression of human ACE2) in 2 uL/well media (DMEM, 10% FBS, 1x L-glutamine, 1x Pen/Strep, 1 ug/ml puromycin) in white 1536-well assay plates (Greiner #782073).
2. Incubation. Incubate at 37 C with 5% CO2 overnight (~16 h).
3. Compounds. Dispense 23 nL/well compounds in DMSO via pin transfer.
4. Incubation. Incubate for 1 h at 37C 5% CO2.
5. Reagent. Dispense 2 uL/well of media (DMEM, 10% FBS, 1x L-glutamine, 1x Pen/Strep, 1 ug/ml puromycin).
6. Incubation. Incubate at for 48h at 37C 5% CO2
7. Reagent. Dispense 4 uL/well of ATPLite 1step luminescence assay reagent (PerkinElmer #6016739).
8. Incubation. Incubate for 15 min at room temperature.
9. Detection. Read luminescence signal (Viewlux plate reader, PerkinElmer). Data was normalized with wells containing cells as 100%, and wells without cells (media only control) as 0%.
A general note: Counterscreens check selectivity or assay interference.
Turning to `CN(C(=O)c1c(O)c2ccccc2n(C)c1=O)c1ccccc1`, the “activity change, negative = cytotoxicity” value was -10.3%.

On to `O=c1n(Cl)c(=O)n(Cl)c(=O)n1Cl`, for which the outcome was inactive.

Turning to `O=c1[nH]c(=O)c2[nH]c(=O)[nH]c2[nH]1`, the outcome is “inactive [at 11.3 µM]”.

On to `O=C(CCCN1CCC(n2c(=O)[nH]c3ccccc32)CC1)c1ccc(F)cc1`, for which the “activity change, negative = cytotoxicity” value is -11.9%.

As to `C[C@H]1C[C@H]2[C@@H]3CCC4=CC(=O)C=C[C@]4(C)[C@@]3(Cl)[C@@H](O)C[C@]2(C)[C@@]1(O)C(=O)CO`, the result was inactive.

As to `COc1ccc2c(c1)c(CC(=O)O)c(C)n2C(=O)c1ccc(Cl)cc1`, the Potency result is “inactive”.

Turning to `N#C/C(=C1/SC[C@@H](c2ccc(Cl)cc2Cl)S1)n1ccnc1`, the “activity change, negative = cytotoxicity” value was -10.1%.

Take `CCC(=O)Oc1ccc2c(c1)CC[C@@H]1[C@@H]2CC[C@@]2(C)[C@H]1C[C@@H](OC(=O)CC)[C@@H]2OC(=O)CC`: the molecule was called inactive.

Take `COc1cc(N)c(Cl)cc1C(=O)NC1CCN(CCCOc2ccc(F)cc2)CC1OC` (stereo not given): the “activity change, negative = cytotoxicity” value is -11.7%.

Regarding `COc1ccc2c(c1)C(=O)N(CCc1ccc(S(=O)(=O)NC(=O)NC3CCCCC3)cc1)C(=O)C2(C)C`, the molecule was classed as inactive.

Consider `CC(C)=CCOc1ccc(/C=C/C(=O)c2ccc(OCC=C(C)C)cc2OCC(=O)O)cc1`, for which the result was inactive.

For the molecule `OCC(CO)N[C@H]1C[C@](O)(CO)[C@@H](O)[C@H](O)[C@H]1O`, the “activity change, negative = cytotoxicity” value is 2.73%.

Consider `C[C@@H]1CN(C2CCC(C#N)(c3ccc(F)cc3)CC2)CC[C@]1(C(=O)O)c1ccccc1` (stereo not given in full), for which the “activity change, negative = cytotoxicity” value is -10.5%.

Take `CO[C@@H]1[C@@H](O[C@@H]2O[C@H](C)[C@@H](O[C@H]3C[C@@](C)(O)[C@@H](O)[C@H](C)O3)[C@H](N(C)C)[C@H]2O)[C@@H](CC=O)C[C@@H](C)[C@@H](O[C@@H]2CC[C@H](N(C)C)[C@@H](C)O2)/C=C/C=C/C[C@@H](C)OC(=O)C[C@H]1OC(C)=O`: the “activity change, negative = cytotoxicity” value is -12.4%.

With `C#C[C@]1(O)CC[C@H]2[C@@H]3CCc4cc(O)ccc4[C@H]3CC[C@@]21C`, the “activity change, negative = cytotoxicity” value is -20.8%.

`O=C(Nc1ccc(S(=O)(=O)N2CCOCC2)cc1)c1cc(Cl)ccc1NS(=O)(=O)c1ccc(Cl)s1`: the result was inactive.

For `CC[C@H]1C[C@H]2[C@@H]3CCC4=CC(=O)CC[C@@H]4[C@H]3CC[C@]2(C)[C@H]1O`, the “activity change, negative = cytotoxicity” value is -0.377%.

With `C/C=C/c1ccc(OC)cc1`, the call was inactive.

For the molecule `CC(C(=O)O)c1ccc2c(c1)Cc1cccnc1O2` (stereo not given), the result was inactive.

Regarding `CCOc1ccc2nc(S(N)(=O)=O)sc2c1`, the molecule was called inactive.

For the molecule `N=C(N)c1ccc2cc(OC(=O)c3ccc(N=C(N)N)cc3)ccc2c1`, the Potency result was “inactive”.

Take `CCN(CC)CCOc1ccc(/C(=C(\Cl)c2ccccc2)c2ccccc2)cc1`: the “activity change, negative = cytotoxicity” value is -4.32%.

Consider `CN1CCN(c2cc3c(cc2F)c(=O)c(C(=O)O)cn3-c2ccc(F)cc2)CC1`, for which the “activity change, negative = cytotoxicity” value was -1.66%.

Take `NS(=O)(=O)c1ccc(N2CCCCS2(=O)=O)cc1`: the result was inactive.

Consider `C[C@H](N)[C@H](O)c1ccc(O)c(O)c1`, for which the outcome was inactive.

Consider `O=C(O)Cc1ccccc1`, for which the result was inactive.

Take `Nc1ccccc1C(=O)OCC(O)CO` (stereo not given): the “activity change, negative = cytotoxicity” value is -3.15%.

As for `CCCCCCCCCCCC[N+](C)(C)CCOc1ccccc1`, the Potency was 20 µM (active).

As for `c1ccc(CN(CC2=NCCN2)c2ccccc2)cc1`, the molecule was called inactive.

In the case of `CCn1cc(C(=O)O)c(=O)c2cc(F)c(N3CCN(C)CC3)cc21`, the “activity change, negative = cytotoxicity” value was -13.5%.

In the case of `C1CCN2C[C@@H]3C[C@@H](CN4CCCC[C@@H]34)[C@H]2C1`, the “activity change, negative = cytotoxicity” value is 4.19%.

Regarding `C[C@]12CCC(=O)C=C1[C@@H]1C[C@@H]1[C@H]1[C@@H]3[C@@H]4C[C@@H]4[C@@]4(CCC(=O)O4)[C@@]3(C)CC[C@@H]12`, the “activity change, negative = cytotoxicity” value is -16.9%.

For the molecule `C[C@]12C=CC(=O)C=C1CC[C@H]1[C@@H]3C[C@@H](O)[C@](O)(C(=O)CO)[C@@]3(C)C[C@H](O)[C@@]12F`, the “activity change, negative = cytotoxicity” value was 0.976%.

In the case of `CCCCCCCCCCCCOCCOCCOCCOCCOCCOCCOCCOCCOCCO`, the Potency is 11.2 µM (active).

For the molecule `C[N+](C)(C)CCCCCCCCCC[N+](C)(C)C`, the result was inactive.

As to `CC(C)COCC(CN(Cc1ccccc1)c1ccccc1)N1CCCC1` (stereo not given), the “activity change, negative = cytotoxicity” value was -29%.

As for `CN(C)C(=S)SSC(=S)N(C)C`, the Potency is 1.58 µM (active).

Consider `CC(=O)Oc1ccc2c(c1)CC[C@@H]1[C@@H]2CC[C@]2(C)[C@@H](O)CC[C@@H]12`, for which the “activity change, negative = cytotoxicity” value is 2.3%.

For `Cn1c(=O)c2c(ncn2CC2OCCO2)n(C)c1=O`, the call was inactive.

`O=C(O)c1ccc(OCCCOc2ccc(C(=O)O)cc2)cc1`: the molecule was classed as inactive.
